Measured values: PubChem BioAssay (NCI)
About 83,000 compounds went through this panel and 20% of them were active in at least one assay; those are over-represented in the sample as a whole.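 Method: cells in 96-well plates; compound added at one concentration; 48 h incubation; percent growth measured; values under 10 scored active.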 Unmarked numbers belong to inactive results. Activity calls are given as the source filed them.

Experiments:
Assay in all cases: NCI-60 one-dose screen, 48 h (100 = growth as untreated, 0 = no growth, -100 = all killed)
Details in all cases: 10 µM unless noted
[1] = tested on: DU-145 prostate
[2] = tested on: K-562 leukemia
[3] = tested on: MALME-3M melanoma
[4] = tested on: MDA-MB-231 breast
[5] = tested on: RXF 393 renal
[6] = tested on: SF-268 CNS
[7] = tested on: SF-295 CNS
[8] = tested on: SF-539 CNS
[9] = tested on: UACC-257 melanoma
[10] = tested on: M14 melanoma
[11] = tested on: HCT-15 colon
[12] = tested on: HT29 colon
[13] = tested on: SNB-75 CNS
[14] = tested on: SNB-19 CNS
[15] = tested on: U251 CNS
[16] = tested on: PC-3 prostate
[17] = tested on: SK-MEL-5 melanoma
[18] = tested on: UACC-62 melanoma
[19] = tested on: LOX IMVI melanoma
[20] = tested on: SK-MEL-28 melanoma

SMILES | growth [1] | growth [2] | growth [3] | growth [4] | growth [5] | growth [6] | growth [7] | growth [8] | growth [9] | growth [10] | growth [11] | growth [12] | growth [13] | growth [14] | growth [15] | growth [16] | growth [17] | growth [18] | growth [19] | growth [20]
Cc1cccc2c3c(sc12)C(c1ccc(Cl)cc1)C(C#N)=C(N)O3 (stereo not given) | 17.6% | 5.28% (active) | 61.9% | 26.1% | -7.02% (active) | 44.8% | 1.66% (active) | -14.5% (active) | 69.5% | 9.67% (active) | 10.3% | 6.24% (active) | 4.24% (active) | 27.6% | 27.2% | 16.2% | 27.1% | 17.6% | 18.4% | 58.6%
c1cc2nc(-c3cn[nH]c3)c3c(c2cc1-c1cn[nH]c1)C1CCC3C1 (stereo not given) | 81.4% | 65% | 61.4% | 53% | 15.3% | 77% | 57.8% | 66.7% | 83.9% | 69.3% | 47.2% | 81.8% | -1.68% (active) | 78.9% | 72% | 62.3% | 60.2% | 59.6% | 69.1% | 73.7%
NS(=O)(=O)c1ccc(N=Nc2ccc(-c3nn4cc(-c5ccccc5)nc4s3)cc2)cc1 | 108% | 93.5% | 105% | 107% | 111% | 101% | 96.5% | 97.6% | 99.8% | 96.6% | 99.2% | 99.1% | 86.1% | 108% | 99.7% | 94% | 101% | 101% | 96.9% | 105%
CCOC(=O)C1=C(N)Oc2c(sc3c(CC)cccc23)C1c1ccc(F)cc1 (stereo not given) | 46.3% | 10.7% | 42.1% | 73.1% | -4.56% (active) | 48.9% | 11.8% | 13.4% | 55.7% | 38.2% | 22.4% | 40.4% | -2.89% (active) | 35% | 40.6% | 26.1% | 61.1% | 22% | 35% | 53.8%
CCN1C(=O)N(CC)C2Nn3c(s/c(=C4\C(=O)N(CC(C)C)c5ccccc54)c3=O)=NC21 (stereo not given) | 34.5% | 15.6% | 70% | 19.6% | -3.71% (active) | 66.1% | 42.4% | 7.6% (active) | 87.5% | 18.9% | 27.3% | 86.4% | 14.1% | 54.7% | 36.3% | 38.1% | 39.9% | 45.3% | 54.2% | 66%
COc1ccccc1/C=C1\Oc2cc(OCCN3CCC(Cc4ccccc4)CC3)ccc2C1=O | 102% | 27.6% | 76.8% | 90.3% | 69.9% | 84.4% | 96.6% | 93.8% | 95.1% | 65.9% | 52.5% | 31.2% | 83.6% | 90.8% | 78.2% | 81.8% | 90.9% | 92.1% | 70.7% | 87.5%
Cc1cccc(NCc2cn(-c3ccc(C(=O)O)cc3)nc2-c2ccc(C(=O)O)cc2)n1 | 103% | 96.8% | 96.5% | 95.2% | 115% | 96.2% | 102% | 98.5% | 109% | 110% | 107% | 107% | 87.4% | 104% | 108% | 103% | 103% | 101% | 100% | 104%
COc1c(C2CC(=O)Nc3c2c(C)nn3-c2nc3ccccc3[nH]2)cc2c(c1OC)OCO2 (stereo not given) | 80.2% | 15.1% | 86.5% | 68.4% | 27.1% | 62.1% | 19.8% | 59.8% | 67.1% | 33.3% | 37.2% | 20.5% | 44.2% | 49.6% | 31.5% | 48.4% | 31.9% | 55.2% | 46.7% | 44.2%
